In ChEMBL document CHEMBL1201862, “PubChem BioAssay data set” (2004):
Out of some 310,000 compounds screened, about 17,000 (5.5%) were called active. Inconclusive results (about 11%) are left out. The rule behind the calls is not given here. The sample as a whole holds a higher share of actives than the screen did.

Target: T1, Nuclear receptor ROR-gamma (Mus musculus) (UniProt P51450)
T1 sequence (whole entry): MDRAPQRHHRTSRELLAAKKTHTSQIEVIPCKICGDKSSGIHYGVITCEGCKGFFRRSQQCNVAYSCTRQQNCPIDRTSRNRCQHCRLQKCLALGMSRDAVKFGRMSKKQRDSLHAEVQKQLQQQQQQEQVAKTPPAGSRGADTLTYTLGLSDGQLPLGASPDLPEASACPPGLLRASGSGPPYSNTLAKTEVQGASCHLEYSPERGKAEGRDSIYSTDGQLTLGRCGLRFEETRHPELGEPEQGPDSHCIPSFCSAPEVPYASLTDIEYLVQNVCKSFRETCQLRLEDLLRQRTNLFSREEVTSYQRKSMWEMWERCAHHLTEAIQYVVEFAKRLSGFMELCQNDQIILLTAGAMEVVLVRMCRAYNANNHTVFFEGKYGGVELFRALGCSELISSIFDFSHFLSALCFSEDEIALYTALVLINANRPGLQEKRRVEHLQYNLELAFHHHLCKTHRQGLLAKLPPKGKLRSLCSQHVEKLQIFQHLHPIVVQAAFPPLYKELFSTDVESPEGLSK
Assay: qHTS for inhibitors of ROR gamma transcriptional activity.
Assay type: functional

Potency, active:
COc1ccccc1/C=C/C(=O)c1cccs1 25.1 µM, O=C(/C=C/c1ccc(Cl)cc1)c1cccs1 15.8 µM, c1ccc(-n2ncc3c(NCc4cccnc4)ncnc32)cc1 501 µM
